Measurements reported in PubChem BioAssay (NCATS).
Where “and” joins values, the source holds several entries; their conditions need not be identical. Equal values may be shown once. Results filed as inconclusive are left out. A number with no mark means an inactive call. Calls of active or inactive are those of the source. Calls come from the whole dose curve; as a rule, active = well fitted inhibition curve with a large enough effect; inconclusive = small, poorly fitted or top-dose-only effect; inactive = flat fitted curve, though single readings scatter.

Legend:
[1] = Drug repurposing screens with cells derived from glioblastoma tumor samples (AID 1345199); conditions: GBM patient neurospheres viability, ATP luminescence, 48 h; note: nearly all actives have a fitted effect of over 40% in size
Summary of the method: (§1)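 Primary testing used CD133+ neurospheres from four GBM patients, seven concentrations, 48 h exposure and ATP-based viability; confirmation added three slower-growing patient lines.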

astro = control astrocytes; assay: as above; conditions: viability, ATP luminescence, 48 h; series mostly up to 45.9 µM
Summary of the method: as §1

[2] = at 45.9 µM (top of the series), tumour line B
[3] = at 45.9 µM (top of the series), tumour line D
[4] = at 46 µM (top of the series), tumour line A
[5] = at 46.1 µM (top of the series), tumour line C
[6] = at 20 µM (top of the series), tumour line C
[7] = at 21.2 µM (top of the series), tumour line B
[8] = at 21.2 µM (top of the series), tumour line D
[9] = at 21.3 µM (top of the series), tumour line A
% is set by controls: 0 for no effect and ±100 for the full control effect; potency is the fitted concentration of half-maximal effect.

SMILES	activity, negative = cell killing [1, 2]	activity, negative = cell killing [1, 3]	activity, negative = cell killing [1, 4]	activity, negative = cell killing [1, 5]	Potency (astro)	activity, negative = cell killing [1, 6]	activity, negative = cell killing [1, 7]	activity, negative = cell killing [1, 8]	activity, negative = cell killing [1, 9]	Potency ([1]; tumour line A)
FC(F)(F)C(F)(F)C(F)(F)C(F)(F)C(F)(F)F	3%	-24.7%	-8.67%	-13.9%	inactive	–	–	–	–	–
CC(=O)[C@@]1(O)CC[C@H]2[C@@H]3C=C(Cl)C4=CC(=O)[C@@H]5C[C@@H]5[C@]4(C)[C@H]3CC[C@@]21C	-14.4%	-9.17%	-35.1%	-13.6%	inactive	–	–	–	–	–
O=C1NC(=O)[C@H]2[C@@H]1[C@@H]1C=C[C@H]2C1	-11.5%	-1.45%	-23%	-6.43%	inactive	–	–	–	–	–
CC(=O)NCCCS(=O)(=O)O	-1.38%	-1.99%	-10.5%	-6.16%	inactive	–	–	–	–	–
CCCC1C(=O)N2C(N(C)C)=Nc3ccc(C)cc3N2C1=O (stereo not given)	–	–	–	–	inactive	-0.417%	-20.8%	-11.9%	-28.1%	–
CC(C)=CCC/C(C)=C/CC/C(C)=C/CC/C=C(\C)CC/C=C(\C)CCC=C(C)C	2.98%	-28.8%	-32.1%	-15.4%	inactive	–	–	–	–	–
CO[C@H]1C[C@H](O[C@H]2[C@H](C)[C@@H](O[C@@H]3O[C@H](C)C[C@H](N(C)C)[C@H]3O)[C@@H](C)C[C@]3(CO3)C(=O)[C@H](C)[C@@H](O)[C@@H](C)[C@@H](C)OC(=O)[C@@H]2C)O[C@@H](C)[C@@H]1O	–	–	–	–	inactive	-8.16%	-0.194%	-29.4%	-24%	–
O.O.O.O.O.O.O.O=S(=O)([O-])[O-].[Co+2]	-22.6%	15.1%	-23.8%	10.4%	inactive	–	–	–	–	–
O=C(Cc1cccs1)N[C@@H]1C(=O)N2C(C(=O)[O-])=C(C[n+]3ccccc3)CS[C@H]12	-13.3%	8.29%	-29.7%	-10.2%	inactive	–	–	–	–	–
CCOC(=O)c1cc(-c2ccccc2)nc2ccc(C)cc12	-20.9%	9.36%	–	-13.3%	inactive	–	–	–	–	12.6 µM (active)
OC/C=C/c1ccccc1	-6.23%	-1.36%	-12.3%	8.18%	inactive	–	–	–	–	–
COC(=O)[C@@H](N)CS	4.89%	-8.33%	-26.1%	4.09%	inactive	–	–	–	–	–
O=C(O)[C@H]1CN(C/C=C/P(=O)(O)O)CCN1	-1.77%	1.08%	-25.5%	-5.57%	inactive	–	–	–	–	–
O=C1CCC(c2ccccc2)(C2CCN(Cc3ccccc3)CC2)C(=O)N1 (stereo not given)	-26.8%	-22.6%	–	-22.6%	inactive	–	–	–	–	11.2 µM (active)
Cn1cc(NC(=O)c2cc(NC(=O)c3cc(NC=O)cn3C)cn2C)cc1C(=O)NCCC(=N)N	-15.1%	-11.2%	-20.5%	-26.2%	inactive	–	–	–	–	–
CCC(Oc1ccccc1)C(=O)N[C@@H]1C(=O)N2[C@@H]1SC(C)(C)[C@@H]2C(=O)O (stereo not given in full)	-4.6%	-5.25%	-9.92%	-0.932%	inactive	–	–	–	–	–
NC(=O)CC[C@@H]1NC(=O)[C@H](Cc2ccccc2)NC(=O)[C@H](Cc2ccc(O)cc2)NC(=O)[C@@H](N)CSSC[C@@H](C(=O)N2CCC[C@H]2C(=O)N[C@@H](CCCN=C(N)N)C(=O)NCC(N)=O)NC(=O)[C@H](CC(N)=O)NC1=O	-4.7% and -11.9%	-8.98% and -1.09%	-23.2%	9.23% and 16.1%	inactive	–	–	–	–	–
O=C1NCCN1c1ncc([N+](=O)[O-])s1	–	–	–	–	inactive	-26.4%	-0.147%	-24%	-10.3%	–
CC1(C)S[C@@H]2[C@H](N3C(=O)C(c4ccccc4)NC3(C)C)C(=O)N2[C@H]1C(=O)O (stereo not given in full)	-8.88%	-1.4%	-5.42%	-5.2%	inactive	–	–	–	–	–
O=P(O)(O)OC[C@H]1O[C@](O)(COP(=O)(O)O)[C@@H](O)[C@@H]1O	-4.16%	-21.7%	-47.3%	-3.41%	inactive	–	–	–	–	–
CC(C)[C@@H]1CC[C@@H](C)C[C@H]1OC(=O)c1ccccc1O	-16.3%	-12.7%	-21.2%	-34.9%	inactive	–	–	–	–	–
